Laboratory results as given in PubChem BioAssay AID485272 (The Scripps Research Institute Molecular Screening Center, 2010).
Among all 330,000 compounds or so, about 1,300 (0.39%) were called active.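 The calls were made as follows: active = percent inhibition above a cutoff equal to the mean of all tested compounds plus 3 SD (cut at about 15% in these data); inactive = the rest.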 Many of the other results were omitted from the sample, so actives are more common in it than they were.

Target: Protein-arginine deiminase type-4 (Homo sapiens) (UniProt Q9UM07)
Sequence (Q9UM07 whole entry, looked up): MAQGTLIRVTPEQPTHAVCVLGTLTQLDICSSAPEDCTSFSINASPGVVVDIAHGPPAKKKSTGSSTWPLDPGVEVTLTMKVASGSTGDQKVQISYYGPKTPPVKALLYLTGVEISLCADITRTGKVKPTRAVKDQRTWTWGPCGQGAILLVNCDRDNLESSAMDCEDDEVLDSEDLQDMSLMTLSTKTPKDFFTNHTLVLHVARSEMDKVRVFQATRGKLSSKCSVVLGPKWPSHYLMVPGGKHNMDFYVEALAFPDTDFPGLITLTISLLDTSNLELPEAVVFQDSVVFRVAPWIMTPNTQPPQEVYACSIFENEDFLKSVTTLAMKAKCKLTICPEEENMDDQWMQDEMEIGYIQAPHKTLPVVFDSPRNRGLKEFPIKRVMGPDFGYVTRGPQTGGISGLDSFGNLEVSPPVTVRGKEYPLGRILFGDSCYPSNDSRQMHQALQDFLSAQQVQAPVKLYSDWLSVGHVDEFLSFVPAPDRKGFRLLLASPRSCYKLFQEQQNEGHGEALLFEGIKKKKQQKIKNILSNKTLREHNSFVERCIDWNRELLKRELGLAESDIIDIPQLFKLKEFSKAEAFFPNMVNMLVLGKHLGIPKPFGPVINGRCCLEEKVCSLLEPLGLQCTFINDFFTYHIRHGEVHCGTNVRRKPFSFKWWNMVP
Assay: protein arginine deiminase 4 enzyme blockade – biochemical, fluorescence polarization, 1536-well format, primary screen (AID 485272);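 also: 0% = PAD4 with RCA probe and DMSO and 100% = probe without PAD4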
Conditions: recombinant PAD4, RCA probe fluorescence polarization; at 6.36 µM; stronger effect = higher value

inhibition, inactive:
COC(=O)c1cc(NC(=O)c2cc(C(C)(C)C)nn2Cc2cccc(C)c2)ccc1N1CCOCC1 2.9%, CNC(=O)c1ccsc1NC(=O)c1ccc(S(=O)(=O)N2CCOCC2)cc1 -4.29%, COc1cccc(NC(=O)NCCN2CCCCC2)c1 -0.52%, O=C(CSc1nc2ccccc2c(=O)n1Cc1ccc(F)cc1)NCC1CCCO1 (stereo not drawn) -1.2%, CN(C(=O)CN1C(=O)S/C(=C\c2ccccc2F)C1=O)C1CCS(=O)(=O)C1 (stereo not drawn) 3.56%, COC(=O)c1noc(C)c1-c1ccnn1C(=O)c1ccc(Cl)cc1 -7.73%, COC(=O)c1c(C)oc2ccc(N(C(=O)Oc3ccccc3)S(=O)(=O)c3ccccc3)cc12 -4.57%, CCOC(=O)CSc1nncc2ccc(OC)c(OC)c12 -1.97%, CCCc1c(C)nc2c(Br)cccc2c1Cl 2.17%, Cc1nn(-c2ccccc2)c2c1C(c1ccc(F)cc1)C(C#N)=C(N)O2 (stereo not drawn) -1.5%, COc1cc(C(F)(F)F)nc2c(Br)c(C(C)(C)C)nn12 -1.55%, CS/C(=C\C(=O)c1ccco1)Nc1ccccc1Cl 0.03%, CCOC(=O)N1CCC(NC(=O)CCc2ccccc2)CC1 1.67%, COc1ccc(-c2nc(CS(=O)CC(=O)NCc3ccccc3)c(C)o2)cc1OC (stereo not drawn) 6.4%, O=C(O)CC(SCC(=O)Nc1ccc(Br)cc1)C(=O)O (stereo not drawn) 1.63%, CCC(C(=O)OC)n1cnc2scc(-c3ccc(C)cc3)c2c1=O (stereo not drawn) 0.23%, CC1(OC(=O)C2CCCC2)C(=O)C=C2C=C(c3ccc(C#N)cc3)OC=C2C1=O (stereo not drawn) 4.94%, O=C1CCN(Cc2ccc([N+](=O)[O-])cc2)CCN1[C@H](CO)Cc1ccccc1 -1.9%, CC(C)CNC(=O)CC(NCC(C)C)C(=O)O (stereo not drawn) -2.65%, CN1CCN(S(=O)(=O)c2ccc(NC(=O)C3CCCO3)cc2)CC1 (stereo not drawn) 2.71%

inhibition, active:
CCc1ccccc1NC(=S)Nc1cc(OC)c(NC(=O)C(C)C)cc1OC 41.1%, COc1ccccc1C1C(C#N)=C(N)Oc2c1c(-c1ccccc1)nn2-c1ccccc1 (stereo not drawn) 33.4%, O=C(CCn1c(SCC(=O)c2ccccc2)nc2ccccc2c1=O)NCc1ccc(F)cc1 67.8%
